# Compounds with a hit are over-represented: about 3.5% of the library has one in this group of screens.
# Pf apPOL inh: Pf-apPOL DNA polymerase inhibition | Recombinant Pf-apPOL, molecular beacon fluorescence, 1.5 h | inhibition, % at 10 µM | AID 1794808 | hit rate 0.25% among 210,000
# mHTT-CaM PPI inh: inhibitors of human mutant huntingtin-calmodulin interaction; AlphaScreen His-mHTT/GST-CaM binding, luminescence; inhibition, % at 15 µM; hit rate 3.6% among 190,000; AID 1671202; P42858;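 note: 0% = both proteins with DMSO and 100% = one protein alone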
# * = called active by the depositor; . = not tested or not shown. Cut-off read from the data, not from the text of the source: active = inhibition above about 50%; inactive = the rest.
SMILES,Pf apPOL inh,mHTT-CaM PPI inh
Cc1ccc(-n2nc3c(c2NC(=O)c2ccc([N+](=O)[O-])cc2)CSC3)c(C)c1,-4.7,50.0*
CC(=O)CSc1sc2c(O)cc(=O)[nH]c2c1C#N,.,4.2
Cc1ccc(Nc2nccc(C3CCCN(C(=O)C(C)(C)C)C3)n2)cc1 (stereo not given),-2.9,38.6
COc1ccc(-c2cc3nc(C)cc(Nc4ccc(C(N)=O)cc4)n3n2)cc1OC,11.8,22.5
COc1ccc2c(c1)C(C)CC(C)(C)N2C(=O)CSc1nnc(-c2ccco2)n1C (stereo not given),-8.7,2.9
Cc1ccc(C2NC(C(=O)O)CS2)cc1[N+](=O)[O-] (stereo not given),-5.2,-3.0
Cc1ccccc1NC(=O)N1CCCN(c2ncccc2-c2nc(C3CC3)no2)CC1,-3.4,-5.0
Cc1cccc(-c2nccc(C3CCCN(C(=O)c4cccc(F)c4)C3)n2)c1 (stereo not given),-2.4,8.1
COc1cccc(C2C3=C(CC(C)(C)CC3=O)NC3=C2C(=O)c2ccccc23)c1 (stereo not given),0.9,58.0*
CN(C)c1ccc(/C=C/C=C2/SC(=Nc3ccccc3)NC2=O)cc1,-0.2,43.0
Fc1cccc2c1NC(c1ccc(Br)cc1)C1CC=CC21 (stereo not given),3.8,40.0
CCCOc1ccc(C(=O)Nc2ccccc2[N+](=O)[O-])cc1,-9.3,29.1
Brc1cccc(C2=Nn3c(nnc3-c3ccccn3)SC2)c1,.,54.4*
CNC(=O)c1c(NC(C)=O)sc2c1CCCCC2,-39.6,-2.5
CC(C)(C)CC(C)(C)N=C1Nc2ccc(Cl)cc2NC12C[C@H]1CCC(=O)N3CC[C@@H](C2)[C@@H]13 (stereo not given in full),-3.0,94.9*
COc1ccc(-c2nnc(N3CCC(C(=O)NCc4ccc(F)cc4F)CC3)o2)cc1,-3.4,-4.5
c1cncc(C(N2CCOCC2)N2CCOCC2)c1,-0.6,0.0
O=S(=O)(c1ccc2nncn2c1)N(Cc1ccccc1Cl)c1ccccc1,-4.9,20.6
O=[N+]([O-])c1ccc(-c2csc(Nc3ccc4c(c3)OCO4)n2)cc1,1.0,55.1*
Oc1ccc(C2Oc3ccccc3C3CC(c4cccs4)=NN32)cc1 (stereo not given),-6.2,51.0*
COc1ccc(OC)c(S(=O)(=O)c2ccc([N+](=O)[O-])cc2Cl)c1,-9.9,.
O=C1[C@H](Cc2ccccc2)NCCCC[C@@H](c2ccc(Cl)cc2)N1Cc1ccc(Cl)cc1,-5.9,99.9*
COc1ccc(N2C(=O)CCC(C(=O)Nc3ccc(C)c(F)c3)C2c2ccc(F)cc2)cc1 (stereo not given),-0.3,32.0
Cc1nn(Cc2ccccc2Cl)c(C)c1NC(=O)c1noc2c1CCCCC2,-5.5,15.3
O=c1cc2oc3cc(O)c(O)cc3c(-c3ccccc3)c-2cc1O,7.7,69.0*
SMILES,Pf apPOL inh,mHTT-CaM PPI inh
CCCC(=O)N1CCc2cn(CC)c3cccc(c23)C1,-2.0,14.4
CC(C)(C)N=C1Nc2ccccc2NC12CCCN(C(=O)NCc1cccc(F)c1)C2 (stereo not given),-4.2,99.5*
Cc1ccc2c(c1)C(C)(c1ccccc1)CC(C)(C)N2C(=O)CSc1ncn[nH]1 (stereo not given),-3.8,30.0
CN(C)S(=O)(=O)Oc1ccc(-c2noc(-c3ccc(Oc4cc(Cl)cc(Cl)c4)o3)n2)cc1,58.6*,.
O=C(c1cccs1)N1CCN(c2[nH]ncc2-c2ccncc2)CC1,-7.2,0.2
Cc1ccc(-n2ccnc(NC(=O)c3ccccn3)c2=O)cc1C,-15.6,88.9*
COc1ccc(Cl)cc1S(=O)(=O)Nc1ccc2c(c1)NC(=O)C(C)(C)CO2,-9.3,69.4*
CCOc1cc(/C=C(\C#N)c2nn(-c3ccccc3)c(N)c2C#N)cc(Br)c1OC,-1.7,56.2*
Brc1ccc(CNc2cc3c(cc2Br)OCCO3)cc1,-13.4,79.0*
N#CC1=C(N)SC(N)=C(C#N)C1c1ccc(-c2ccccc2)cc1,-0.1,51.5*
Clc1cccc(C2CC(c3ccc(I)cc3)Nc3ncnn32)c1 (stereo not given),-2.8,51.0*
COc1cccc(CN2CCc3nc(Nc4ccc5c(c4)OCO5)ncc3C2)c1,2.9,83.7*
CC(CNC(=O)c1cc2c(s1)CN(C1CC1)C2)c1ccccc1 (stereo not given),21.9,40.3
COC(=O)c1ccccc1NC(=O)C1CN(C(=O)c2ccc(F)c(F)c2)C1,-3.6,-14.3
O=[N+]([O-])CC1c2ccccc2C=CN1Cc1c(Cl)cccc1Cl (stereo not given),2.2,12.0
O=c1[nH]c2ccccc2c2nnnn12,.,1.0
COc1cc(/C=C2\C(=O)ON=C2C)ccc1OCc1ccc(F)cc1,-1.8,99.0*
CCCn1c(C2CCN(C(=O)c3ccc(OC)cc3)C2)nc2cccnc21 (stereo not given),-2.5,-0.5
O=C(Nc1nnc(-c2ccc([N+](=O)[O-])cc2)s1)Nc1ccccc1F,-14.6,-0.6
CC(C)(Oc1ccc(Cl)cc1)C(=O)Nc1nnc(-c2ccsc2)o1,-111.7,43.3
Nc1nonc1-c1noc(-c2cc([N+](=O)[O-])ccc2Cl)n1,-0.8,4.0
C(=C\c1ccccc1)/C1=Nc2ccccc2NC(c2ccccc2)C1 (stereo not given),-5.3,81.0*
CCOc1ccc(N=c2scc(-c3ccc(C)cc3)n2C)cc1,-2.5,8.0
O=C1OC(c2cccc([N+](=O)[O-])c2)=N/C1=C\c1cccs1,-1.9,13.0
O=[N+]([O-])c1ccc(N2CCN(c3ccccc3)CC2)c2ncccc12,-7.9,15.4
SMILES,Pf apPOL inh,mHTT-CaM PPI inh
CC(C)(Oc1ccc(Cl)cc1)C(=O)N1CC(c2nc(-c3ccccn3)no2)C1,4.7,-0.3
CCOc1cc(/C=C2\SC(=N)NC2=O)ccc1OCc1ccccc1,-5.1,20.0
Nc1sc(SCC(=O)Nc2ccc3c(c2)OCO3)nc1-c1ccccc1,1.0,78.2*
Cc1ccc(-c2nnc(C)c(NCc3cccs3)n2)cc1,-1.2,5.5
CN1CCCc2cc(CCNC(=O)C(=O)NCc3cccs3)ccc21,-1.3,17.2
CCOCN(C(=O)CSc1nc2ccccc2[nH]1)c1c(C)cccc1CC,-3.2,15.0
OC(COCCC12CC3CC(CC(C3)C1)C2)CN1CCN(c2ccccc2)CC1 (stereo not given),0.5,54.6*
Cc1ccc(-c2cc([C@H]3[C@@H]4C=CCC[C@@]4(C)C(=O)N3Cc3ccccc3)ccc2F)cc1,-0.7,17.5
O=C(NCC1(O)CCc2ccccc21)c1ccc2nsnc2c1 (stereo not given),-13.1,-7.1
O=C(O)c1ccc(O)c(C=Nc2ccc(Br)cc2)c1,0.1,85.0*
O=C(NCc1ccc(F)cc1)N1CCn2cccc2C1Cc1ccccc1 (stereo not given),-5.0,21.6
COc1ccc(C2CC(c3ccc(Br)cc3)=NN2C(=O)CCN2CCOCC2)cc1 (stereo not given),-8.1,66.0*
O=C1C2C(c3ccccc3)CC=CC2[C@H](c2ccc(C(F)(F)F)cc2)N1Cc1ccccc1 (stereo not given in full),-3.0,20.1
